DT40 TDP1 CPT = qHTS for Inhibitors of human tyrosyl-DNA phosphodiesterase 1 (TDP1): qHTS in cells in presence of CPT; chicken DT40 Tdp1-/-;hTDP1 cells + 20 nM CPT, ATP luminescence, 48 h; AID 686979, 2013; actives 12% (n = 420,000); Potency, µM (doses to about 46.2 µM), usual class: inhibitors; note: nearly all actives have a fitted effect of over 55% in size
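Cell growth measured by CellTiter-Glo luminescence after a minimum 48 h, 37 C compound exposure with 20 nM CPT in Tdp1-knockout DT40 cells stably expressing hTDP1, seeded 400/well; qHTS titration format.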
HT1080 IDH1KD tx = qHTS for induction of synthetic lethality in tumor cells producing 2HG: qHTS for the HT-1080-IDH1KD cell line | HT-1080 IDH1 knockdown viability, ATP luminescence, 48 h | Potency, µM (doses to about 46.1 µM), actives largely listed as cytotoxic | actives 2% (n = 360,000) | AID 686971, 2013
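HT-1080-IDH1KD cells (IDH1 knocked down), 750/well in RPMI with 5% FBS, treated with compound 48 h at 37 degrees C. Viability by CellTiter-Glo luminescence, normalised to DMSO and no-cell wells; concentration-response curves classed.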
HT1080NT lethal = qHTS for induction of synthetic lethality in tumor cells producing 2HG: qHTS for the HT-1080-NT fibrosarcoma cell line. HT-1080-NT fibrosarcoma viability, CellTiter-Glo ATP luminescence, 48 h. Potency, µM (highest dose often 46.1 µM), hits mostly cytotoxic. actives 1.6% (n = 360,000);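 note: NT is the 2HG producing partner of a matched IDH1 knockdown line; nearly all actives have a fitted effect of over 55% in size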
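HT-1080-NT fibrosarcoma cells (2HG-overproducing), 750 cells/well in RPMI with 5% FBS, dosed after 2 h and incubated 48 h at 37C. CellTiter-Glo luminescence normalized to DMSO and no-cell wells; concentration-response curves fitted and classed.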
TDP1 cell noCPT = qHTS for Inhibitors of human tyrosyl-DNA phosphodiesterase 1 (TDP1): qHTS in cells in absence of CPT. DT40 Tdp1-/- hTDP1 cells, no CPT, ATP luminescence, 48 h. Potency, µM (top dose mostly 46.2 µM), usual class: inhibitors. actives 15% (n = 420,000); note: nearly all actives have a fitted effect of over 55% in size
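Readout: luminescence from CellTiter-Glo after 30 min in the dark at RT. Cells: DT40 Tdp1-/- with stable hTDP1, 400/well. Exposure: compounds alone, ≥48 hr, 37 °C.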
IL1B secr inh = qHTS for Inhibitors of Inflammasome Signaling: IL-1-beta AlphaLISA Primary Screen; THP-1 LPS/ATP IL-1B secretion, AlphaLISA, 16 h; active compounds read low; activity change, % at 57.5 µM; actives 4.7% (n = 360,000); AID 743279, 2014; in the data active = activity change below about -50%; inconclusive = mostly about -30% to -49%
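THP-1 cells pretreated 1 hr with compounds (up to 57.5 uM final), then stimulated with LPS (250 ng/mL final) plus ATP (1.25 mM final); secreted IL-1B measured by AlphaLISA after 16 hr, decreased signal indicating inhibition.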
Each line names hits and unclear results; the compound was inactive in the other large screens. Hits are enriched below; roughly 19% of the tested compounds scored in any of these assays. Unless noted, calls come from the whole dose curve; as a rule, active = well fitted curve in the direction sought with a large enough effect; inconclusive = small, poorly fitted or top-dose-only effect, or another doubt; inactive = no such curve, though single readings can be large; an effect the other way counts as inactive or inconclusive.

O=C(CC1NCCN(Cc2ccccc2)C1=O)Nc1ccc(Cl)cc1 (stereo unspecified)	TDP1 cell noCPT inconclusive
COc1ccccc1C1C=C(c2ccc(Cl)cc2)Nc2nc(-c3ccc(Cl)cc3)nn21 (stereo unspecified)	DT40 TDP1 CPT 16µM, TDP1 cell noCPT inconclusive (no result: HT1080 IDH1KD tx, HT1080NT lethal, IL1B secr inh)
O=C1S/C(=C\c2ccc(N3CCOCC3)o2)C(=O)N1c1ccccc1	DT40 TDP1 CPT 1.64µM, HT1080 IDH1KD tx inconclusive, HT1080NT lethal inconclusive, TDP1 cell noCPT 8.2µM, IL1B secr inh -104.2
COC(=O)[C@@]1(Sc2ccc(C)cc2)CC(=O)N(C(=O)CCc2ccccc2)[C@@H]1c1ccccc1	DT40 TDP1 CPT inconclusive, TDP1 cell noCPT inconclusive
CCCn1c(SCC(=O)Nc2ccccc2CC)nnc1C(C)C	DT40 TDP1 CPT 21µM, HT1080 IDH1KD tx inconclusive, TDP1 cell noCPT 18µM
Cc1cc(C)nc(N2CCC(C(=O)NNC(=O)c3ccc(Cl)cc3)CC2)n1	none
COc1ccc(C(=O)Nc2nnc(-c3ccccc3)s2)cc1	DT40 TDP1 CPT inconclusive, TDP1 cell noCPT inconclusive
CC(C)Cn1c(N)c(C(=O)COC(=O)c2cccn2C)c(=O)n(C)c1=O	DT40 TDP1 CPT 15µM, TDP1 cell noCPT 16µM
COCCn1c(-c2ccccc2)nc2oc3cc(OC)ccc3c(=O)c2c1=O	none
Cc1ccc(Cn2c(C)c(CNC(C)c3ccccc3)c(C(=O)O)c2C)cc1 (stereo unspecified)	DT40 TDP1 CPT inconclusive, TDP1 cell noCPT 26µM (no result: HT1080 IDH1KD tx, HT1080NT lethal, IL1B secr inh)
C/C(=N\NC(=O)c1ccncc1)c1cccc(NC(=O)c2ccc(Cl)s2)c1	DT40 TDP1 CPT inconclusive
O=C(c1ccc(=O)oc1)N1CCCc2ccccc21	DT40 TDP1 CPT inconclusive, TDP1 cell noCPT 16µM
O=C1N(c2ccccc2)c2ccccc2[C@]12C[C@H](O)CO2	none
Cc1cc(C)n(CCNC(=O)c2cc(COc3ccc4ncccc4c3)on2)n1	DT40 TDP1 CPT 21µM, TDP1 cell noCPT 21µM
COc1ccc(OC)c(NC(=O)C2CCCN(S(=O)(=O)c3cccc4nonc34)C2)c1 (stereo unspecified)	none
CCOc1cc(C(=O)CCC(=O)OCC(=O)N2c3ccccc3NC(=O)C2(C)C)ccc1O	DT40 TDP1 CPT inconclusive
COC(=O)C1CCN(C(c2ccccc2)c2sc3nc(-c4ccco4)nn3c2O)CC1 (stereo unspecified)	none (no result: HT1080 IDH1KD tx, HT1080NT lethal, IL1B secr inh)
COc1ccccc1N1CCN(C(=O)CSc2nnc3c4ccccc4n(CC(=O)O)c3n2)CC1	none
Cc1ccc2nc(NC(=O)c3ccc(Cl)s3)sc2c1	DT40 TDP1 CPT 20.6µM, TDP1 cell noCPT inconclusive
COc1ccc(CCNC(=O)c2nnn(CC(=O)Nc3ccccc3)c2N)cc1OC	none
Nc1ccc(C#Cc2c(-c3ccsc3)oc3ccc(N4CCOCC4)cc23)cc1	DT40 TDP1 CPT inconclusive, HT1080 IDH1KD tx inconclusive, TDP1 cell noCPT inconclusive
CCc1cnc2c(c1SCC(=O)c1ccc(Cl)cc1)c(=O)n(C)c(=O)n2C	DT40 TDP1 CPT 13µM, TDP1 cell noCPT 20.6µM (no result: HT1080 IDH1KD tx, HT1080NT lethal, IL1B secr inh)
C=CCn1c(O)c2ccc(C(=O)N=NC(=O)COc3ccccc3F)cc2c1O	none
COC(=O)C1=C(C)N(Cc2cccnc2)C(=O)/C1=C\c1sccc1C	IL1B secr inh -53.4
CSc1ccc(C2c3[nH]c4ccccc4c3CCN2C(=O)CCc2ccccc2)cc1 (stereo unspecified)	none (no result: HT1080 IDH1KD tx, HT1080NT lethal, IL1B secr inh)
CO[C@@H]1O[C@@H]2COC(c3ccccc3)O[C@@H]2[C@@H](OC)[C@@H]1O (stereo partly specified)	none
COc1ccc2c(ccc[n+]2[O-])c1	none
CN1C[C@@H]2C(c3ccc(C(F)(F)F)cc3)C3(c4cccnc4)CC2(C3)[C@H]1c1ccccc1 (stereo partly specified)	DT40 TDP1 CPT inconclusive, HT1080NT lethal inconclusive, TDP1 cell noCPT 18µM, IL1B secr inh inconclusive
Cc1ccc(C2CC(C(F)(F)F)n3nc(C(=O)Nc4c(C)n(C)n(-c5ccccc5)c4=O)cc3N2)cc1 (stereo unspecified)	DT40 TDP1 CPT inconclusive, TDP1 cell noCPT inconclusive
CC1CCN(c2nnc(-c3cccs3)c3ccccc23)CC1	DT40 TDP1 CPT 25.9µM, TDP1 cell noCPT inconclusive, IL1B secr inh inconclusive
CC1(C(=O)NCc2ccccc2)Cc2c(-c3ccc4c(c3)OCO4)ccnc2O1 (stereo unspecified)	DT40 TDP1 CPT 0.65µM, HT1080 IDH1KD tx inconclusive, HT1080NT lethal inconclusive, TDP1 cell noCPT 0.82µM
O=[N+]([O-])c1nn(-c2ccc3c(c2)OCCO3)n(O)c1=NCc1ccccc1Cl	HT1080 IDH1KD tx inconclusive, TDP1 cell noCPT inconclusive
Cc1cc(C)nc(NC2=NC3CCCCC3N2)n1 (stereo unspecified)	DT40 TDP1 CPT 21µM, TDP1 cell noCPT inconclusive
O=C(NCCc1ccc(Cl)cc1)C1CCN(C(=O)N2CCOc3ccccc32)CC1	DT40 TDP1 CPT 25.9µM, TDP1 cell noCPT 23.1µM
COc1cc(Cc2ccc(N)c(OC)c2)ccc1N	DT40 TDP1 CPT inconclusive
Cn1cnc([N+](=O)[O-])c1S(=O)(=O)Oc1cccc2ccccc12	DT40 TDP1 CPT 1.3µM, HT1080 IDH1KD tx 2.59µM, HT1080NT lethal 1.16µM, TDP1 cell noCPT 1.03µM, IL1B secr inh -102.2
CC(CC(=O)Nc1nccs1)c1ccccc1 (stereo unspecified)	TDP1 cell noCPT inconclusive
COCCN(CCOC)c1nc(-c2ccc(Cl)cc2)nc2ccccc12	DT40 TDP1 CPT 18µM, TDP1 cell noCPT 13µM
Cc1ccc(NC(=O)C(NC2CCCC2)c2ccccc2)cc1Cl (stereo unspecified)	DT40 TDP1 CPT inconclusive, TDP1 cell noCPT 16µM, IL1B secr inh inconclusive
COc1ccc(C2C=C(c3ccc(Cl)cc3)Nc3nc(-c4ccc(Cl)cc4)nn32)cc1 (stereo unspecified)	DT40 TDP1 CPT 8.2µM, TDP1 cell noCPT 4.6µM (no result: HT1080 IDH1KD tx, HT1080NT lethal, IL1B secr inh)
CCC(=O)Nc1sc(Cc2ccc3c(c2)OCO3)c(C)c1C(N)=O	DT40 TDP1 CPT inconclusive, TDP1 cell noCPT inconclusive
O=[N+]([O-])c1ccc(COc2cccc(CN3CCOCC3)c2)cc1	DT40 TDP1 CPT 18µM, TDP1 cell noCPT 23µM
CCCCNC(=O)c1cc(C)nc2ccccc12	none
COc1ccccc1NC(=O)CSc1nnc(COc2ccc(Cl)cc2)n1Cc1ccco1	DT40 TDP1 CPT 21µM, HT1080NT lethal inconclusive, TDP1 cell noCPT 15µM, IL1B secr inh inconclusive
CC(C)C(O)c1ccc2c(c1)CN(C(=O)c1ccccc1-n1cccn1)CCO2 (stereo unspecified)	none (no result: HT1080 IDH1KD tx, HT1080NT lethal, IL1B secr inh)

From PubChem
